Screens from PubChem.
This is one part of a sample in which hits are shown more often than they occur.
TTR transcr act – increases transthyretin transcription; activation, % at 16.7 µM; SH-SY5Y TTR promoter Gaussia luciferase, luminescence; 100% = recombinant luciferase protein wells; 1.3% of 92,000 active; AID 1117267;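 active = activation above the mean of all tested compounds plus 3 SD, cut at about 9.5% in these data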;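 note: cells exposed to compounds for one day before reading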
HuH7 TTR inh – counter-screen for TTR activators: TTR transcription inhibitors in HuH7 cells. shares compounds with TTR transcr act. HuH7 TTR promoter-Gaussia luciferase reporter, luminescence. inhibition, % at 16.7 µM. 4% of 1,100 active. AID 1117279;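 active = average inhibition above the solvent-only control wells' mean plus 3 SD, cut at about 15% in these data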;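 note: inhibitors lower well luminescence so higher value means more inhibition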
TTR up confirm – confirmation of human transthyretin transcription activators. activation, % at 16.7 µM. 1,100 tested, under 10 active. shares compounds with TTR transcr act. SHSY5Y TTR promoter Gaussia luciferase, luminescence; 100% = purified Lucia enzyme wells, no cells;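 active = mean activation above a set limit taken from the earlier primary screen, cut at about 11% in these data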
Each line names hits and unclear results; the compound was inactive in the other large screens (follow-up assays come after a bar, where shown); ! = not active in a repeat.

Cc1cccc(-c2noc(-c3ccoc3C)n2)c1	none
C/C(=N\Nc1ncc(Br)cn1)c1cccc([N+](=O)[O-])c1	TTR transcr act 14 | HuH7 TTR inh 21 | TTR up confirm inactive
CCOC(=O)[C@]12CCCC=C1N(CCCOC)C(=O)[C@@H]2CC(=O)N1CCCC1	none
Cc1ccc(CN2CCCCC(NC(=O)c3cccc([N+](=O)[O-])c3)C2=O)cc1 (centres undefined)	none
CCC[C@H]1[C@@H](OC(=O)NCc2ccc(OC)c(OC)c2)CC[C@@]23CCCN2C(=O)CCC[C@@H]13	none
NC1=NC(=O)/C(=C/c2ccccc2OCC(=O)Nc2ccc(F)cc2)S1	TTR transcr act 9.9 | HuH7 TTR inh inactive | TTR up confirm inactive
COC(=O)C(CC(C)C)NC(=O)/C=C/c1ccccc1Cl (centres undefined)	none
CCn1cnc2cc(NCc3cccc(OC)c3O)ccc21	none
CCOC(=O)c1ccccc1NC(=O)C(C)Oc1ccccc1 (centres undefined)	none
CC(C)(C)S(=O)(=O)N1C[C@@H]2CC(=O)C=C2[C@H]1CCO	none
CCS(=O)(=O)Nc1ccc2c(c1)C(=O)N(C)[C@@H]1CC[C@H](CC(=O)N3CCCCC3)O[C@H]1CO2	none
COc1ccc(Cl)cc1CN1CCOCC1	none
Cc1ccc(CN2CCCCC(NC(=O)c3ccc(N(C)C)cc3)C2=O)cc1 (centres undefined)	none
COC(=O)C(CCCCNC(=O)OCc1ccccc1)NC(=O)CN (centres undefined)	none
COC(=O)CCN1CCN(S(=O)(=O)c2cccc(Br)c2)CC1	none
COc1ccc2[nH]c3c(N4CCc5ccccc5C4)ncnc3c2c1	none
CN(C)Cc1n[nH]c(=O)c2ccccc12	TTR transcr act 26 | HuH7 TTR inh inactive | TTR up confirm inactive
O=C(NCCc1ccccc1)OCc1cn(Cc2ccccc2F)nn1	TTR transcr act 20 | HuH7 TTR inh inactive | TTR up confirm inactive
CC(=O)c1sc(-c2ccc(F)cc2)cc1NS(=O)(=O)c1ccc(C)cc1	TTR transcr act 17 | HuH7 TTR inh inactive | TTR up confirm inactive
COc1ccc(-c2[nH]c(-c3ccc(SC)cc3)nc2SCC(=O)Nc2nccs2)cc1	none
Cc1nn2cc(-c3ccccc3)nc2[nH]c1=O	TTR transcr act 10 | HuH7 TTR inh inactive | TTR up confirm inactive
O=S1(=O)N[C@H](c2ccccc2)COc2cc(Br)ccc21	none
O=C(COC(=O)c1ccc2ccccc2c1O)Nc1ccccc1	none
Cc1cccc(NC(=O)CCCSc2nc3ccccc3[nH]2)c1	none
CC(=O)c1sc(-c2ccccc2)cc1NS(=O)(=O)c1ccc(C)cc1	none
O=C(Nc1ccc(Cl)cc1)OC[C@@H]1CSCCS(=O)(=O)N1	none
COc1ccc(C(c2c(NC(=O)c3ccco3)sc(C)c2C)N2CCOCC2)cc1 (centres undefined)	TTR transcr act 13.8 | HuH7 TTR inh inactive | TTR up confirm inactive
COc1ccc(C(CNC(=O)c2ccco2)N2CCCCC2)cc1 (centres undefined)	none
C#CCNC[C@@H]1CSCCS(=O)(=O)N1	none
C=CCC[C@@H](Cc1ccc(F)cc1)C(=O)OC[C@@H]1CCCN1C(=O)[C@H](CC=C)CC(=O)N[C@H](CO)Cc1ccccc1	TTR transcr act 17 | HuH7 TTR inh inactive | TTR up confirm inactive
COc1ccc(-c2[nH]c(-c3ccc(C)cc3)nc2SCC(=O)Nc2nccs2)cc1	TTR transcr act 10.4 | HuH7 TTR inh inactive | TTR up confirm inactive
COc1ccc(C(=O)NCCNc2ccc([N+](=O)[O-])cc2)cc1	none
Cc1ccc(CN2CCCCC(NC(=O)Cc3cccs3)C2=O)cc1 (centres undefined)	none
CCCCCCCCN1C(=O)[C@@H](CC(=O)N2CCN(C(=O)C3CC3)CC2)C[C@@]2(C(=O)OC)C1=C[C@H](C(C)C)O[C@@H]2C1CC1	none
CC(C)(C)S(=O)N1C[C@H]2CC(=O)C(CCO)=C2[C@@H]1CCO (some centres undefined)	none
CCOC(=O)N1CCN(C(=O)C[C@H]2C[C@@]3(C(=O)OC)C(=C[C@H](C4CCCC4)O[C@@H]3C)N(CCC3=CCCCC3)C2=O)CC1	none
CCCCNc1nc(=S)n(-c2ccccc2)c(C)c1C(C)=O	none
CCNC(=O)COC(=O)c1cc(=O)[nH]c2ccccc12	none
O=C(NC1CCCCC1)O[C@H]1CC[C@@]23CCCN2C(=O)CCC[C@H]3C1	none
CC(C)C[C@H]1CNC(=S)N1CC1CCCN1C[C@H](CC(C)C)N1C[C@H](Cc2ccc(O)cc2)N(CC2CCCCC2)C1=S (some centres undefined)	none
CC(C)CNC(=O)OCc1cn(Cc2cccc(Cl)c2)nn1	none
O=C1CCC([N+](=O)[O-])C(C2CC=CCC2)N1 (centres undefined)	none
Nc1cnccc1C(=O)O	TTR transcr act 10.5 | HuH7 TTR inh inactive | TTR up confirm inactive
O=C(NNC(=O)c1ccccc1O)c1ccc(Br)cc1	none
O=C(NC1CCCCC1)C12CC3CC(C1)CC(n1cncn1)(C3)C2	TTR transcr act 13.1 | HuH7 TTR inh inactive | TTR up confirm inactive
COc1cc(CNCC(O)c2ccccc2)ccc1OCc1ccc(Cl)nc1 (centres undefined)	TTR transcr act 11 | HuH7 TTR inh inactive | TTR up confirm inactive
CCOC(=O)C1=C(C)NC(C)=C(C(=O)OCC)C1c1ccco1	none
N#Cc1ccc(NC(=O)OC2CC3CC2[C@H]2CCCCN2[C@H]3Cc2ccccc2)cc1 (some centres undefined)	none
CCOC(=O)[C@]12CCCC=C1N(Cc1ccc(OC)cc1)C(=O)[C@@H]2CC(=O)NCCCOC	none
CCC(C)c1ccc(NC(=O)C2CCCN(c3ncccn3)C2)cc1 (centres undefined)	none
O=C1CCCc2c1nc(-c1ccc(F)cc1)n2O	none
Cc1oc(=O)c(NC(=O)c2ccccc2)cc1C(C)O (centres undefined)	none
Cc1nc(SCc2ccccc2)c([N+](=O)[O-])[nH]1	none
C[C@H](CO)N1C[C@H](C)[C@H](CN(C)C(=O)Nc2cccc3ccccc23)Oc2ncc(Br)cc2C1=O	none
CCC[C@H]1[C@@H](NC(=O)c2cccc(Cl)c2)CC[C@@]23CCCN2C(=O)CCC[C@@H]13	none
Clc1ccc(OCCOc2ccc(Br)nc2Br)c(Cl)c1	none
COC(=O)c1ccc(Cn2ccc3ccc(-c4ccc5ccn(C(=O)c6ccccc6)c5c4)cc32)cc1	none
O=C(CCCSc1nc2ccccc2[nH]1)Nc1ccccc1	none
O=C(Nc1ccc2c(c1)OCO2)OC1CC2CC1[C@H]1CCCCN1[C@H]2Cc1ccccc1 (some centres undefined)	none
COc1ccc(-n2nnnc2/C=C\Nc2ccc(C)cc2)cc1	none
COc1ccccc1-c1nnc(SCC#CCOC(=O)c2ccc(F)cc2)o1	none
Cc1cccc(C)c1OCC(=O)Nc1ccc(S(=O)(=O)Nc2ccccn2)cc1	TTR transcr act 17 | HuH7 TTR inh inactive | TTR up confirm inactive
COc1cc(Cl)c(CN2CCC(CCC(=O)NC3CC3)CC2)cc1OC	none
C=CCN1C(=O)[C@H](CC(=O)NCCCC)[C@@]2(C(=O)OCC)CCCC=C12	none
COc1ccc(C(c2ccc(OC)cc2)N2CCN(C(=O)c3noc(C)c3[N+](=O)[O-])CC2)cc1	none
CN(CC(=O)Nc1ccc(S(N)(=O)=O)cc1)Cc1ccccc1F	TTR transcr act 16.1 | HuH7 TTR inh inactive | TTR up confirm inactive
Cc1cc(=O)oc2cc(OCCSc3nnc(-c4ccccc4)o3)ccc12	none
